Laboratory results from PubChem BioAssay AID504411 (The Scripps Research Institute Molecular Screening Center, 2011).
In all, about 340,000 compounds went through this assay and about 200 (0.059%) were called active. Rule as the data show it: active = inhibition above about 34%; inactive = the rest. Only a selection was taken, and actives are over-represented in it overall.

Biological target: Diacylglycerol lipase-beta (Homo sapiens) (UniProt Q8NCG7)
Test: DAGLB lipase inhibitors, primary screen, biochemical, fluorescence, HTS (AID 504411);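 also: 0% = enzyme with vehicle and 100% = wells lacking enzyme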
Settings: HEK293T DAGLB membrane lysate, EnzChek fluorogenic substrate; at 5.17 µM; stronger effect = higher value

Sequence of Diacylglycerol lipase-beta (Homo sapiens) (Q8NCG7 whole entry, looked up): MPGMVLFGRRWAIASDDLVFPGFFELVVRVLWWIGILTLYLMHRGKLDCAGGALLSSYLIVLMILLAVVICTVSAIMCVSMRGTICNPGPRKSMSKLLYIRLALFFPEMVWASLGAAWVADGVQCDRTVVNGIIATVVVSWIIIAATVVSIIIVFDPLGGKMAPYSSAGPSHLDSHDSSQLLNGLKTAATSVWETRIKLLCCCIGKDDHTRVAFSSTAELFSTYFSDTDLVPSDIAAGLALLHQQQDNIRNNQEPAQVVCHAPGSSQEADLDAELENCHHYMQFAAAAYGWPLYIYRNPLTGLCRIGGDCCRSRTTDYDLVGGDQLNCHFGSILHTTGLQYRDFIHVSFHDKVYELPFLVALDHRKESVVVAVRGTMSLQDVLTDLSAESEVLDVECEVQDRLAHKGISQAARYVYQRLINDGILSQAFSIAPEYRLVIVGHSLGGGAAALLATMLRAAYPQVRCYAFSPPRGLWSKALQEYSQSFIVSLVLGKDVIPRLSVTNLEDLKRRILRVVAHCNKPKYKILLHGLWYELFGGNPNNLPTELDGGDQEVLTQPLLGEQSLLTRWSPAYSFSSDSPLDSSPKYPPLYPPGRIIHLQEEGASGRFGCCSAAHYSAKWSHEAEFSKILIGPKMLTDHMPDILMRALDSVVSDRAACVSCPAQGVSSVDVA

Compound	inhibition
CC(OC(=O)c1cc2ccccc2o1)C(=O)Nc1ccc(N2CCOCC2)cc1 (stereo not drawn)	-1.16% (inactive)
COc1ccc(CNC(=O)c2ccc3oc(C(C)C)nc3c2)cc1	-2.02% (inactive)
CCc1cc(C(=O)N(CC)CC(=O)Nc2c(F)cccc2F)sc1C	-0.43% (inactive)
NC(N)=NCCCc1cn(CC(=O)N2CCNCC2)nn1	-3.67% (inactive)
Cc1sc(NC(=O)C2C3CCC(O3)C2C(=O)O)c(C(=O)OC(C)C)c1-c1ccc(Cl)cc1 (stereo not drawn)	6.11% (inactive)
CC1CCN(S(=O)(=O)c2ccc3ncn(CC(=O)N(C)C4CCCCC4)c(=O)c3c2)CC1	-3.62% (inactive)
CCc1c(C)sc(NC(=O)c2cccs2)c1C(N)=O	-1.07% (inactive)
CC(=O)c1nn(-c2cccc(C(F)(F)F)c2)c(=O)[nH]c1=O	-0.12% (inactive)
Cc1ccnc(NC(=O)C2CCN(S(=O)(=O)c3c(C)c(C)cc(C)c3C)CC2)c1	-5.56% (inactive)
CSCCC(=O)N1CCCC(CNC(=O)c2ccccc2Cl)C1 (stereo not drawn)	-3.33% (inactive)
Cc1cccc(Nc2nc3c(S(=O)(=O)c4ccccc4)nnn3c3ccccc23)c1C	0.26% (inactive)
O=C1CCCN1CCCNC(=S)Nc1ccc(F)c(Cl)c1	0.01% (inactive)
CC1Cc2ccccc2N1C(=O)c1cc2sccc2n1Cc1ccccc1 (stereo not drawn)	-8.28% (inactive)
COc1ccc(/C=C/CN2CCN(Cc3ccc(C)cc3)C(CCO)C2)cc1 (stereo not drawn)	-2.8% (inactive)
Cc1nn(-c2ncccn2)c2c1C(=O)CC(C)(C)C2Br (stereo not drawn)	-0.78% (inactive)
CN1CCC(N(C)C(=O)c2ccc(Cl)c(S(=O)(=O)Nc3ccc(Cl)cc3)c2)CC1	-0.08% (inactive)
O=c1oc2ccc(C#CC3(O)CCCCC3)cc2cc1-n1cc(-c2ccsc2)nn1	0.49% (inactive)
COc1ccc(S(=O)(=O)N/N=C\c2ccc(OC)c(COc3ccc(C)cc3[N+](=O)[O-])c2)cc1	-2.91% (inactive)
NC(N)=Nc1nc2ccc(Br)cc2c(=O)[nH]1	-0.46% (inactive)
O=C(O)CC(c1ccccc1F)N1Cc2ccccc2C1=O (stereo not drawn)	1.06% (inactive)
Cc1cc(F)ccc1S(=O)(=O)Nc1ncnc2scc(-c3ccc(F)cc3)c12	11% (inactive)
COc1ccc(C(=O)CN2C(=O)NC3(CCc4ccccc43)C2=O)c(OC)c1 (stereo not drawn)	-2.52% (inactive)

Compound	inhibition
CC(CC(=O)N1CCN(c2ccccc2)CC1)S(=O)(=O)c1ccc2c(c1)NC(=O)CS2 (stereo not drawn)	1.53% (inactive)
CCOc1ccc(S(=O)(=O)NCCC(=O)NCC(C)(C)N2CCOCC2)cc1	1.14% (inactive)
COc1ccc(S(=O)(=O)Nc2ccccc2C(=O)N2CCCC2)cc1C	0.86% (inactive)
COC(=O)CC1=NN(c2nc(C)cc(C)n2)C(=O)C1	-2.2% (inactive)
CCN(CC(=O)NCc1cccs1)C(=O)c1cccc(S(=O)(=O)Nc2ccccc2OC)c1	0.52% (inactive)
Cc1ccc(S(=O)(=O)N2[C@@H](c3ccc(Br)cc3)C(C(=O)O)=C[C@H]2CC2CCCC2)cc1	7.5% (inactive)
O=C(O)c1ccccc1-c1ccccc1C(=O)Nc1ccccc1Br	0.09% (inactive)
CCOC(=O)c1nn(-c2ccccc2F)c2nc(Nc3ccccc3)cc(=O)n12	0.18% (inactive)
CCOC(=O)C1CSC(CC(=O)Nc2ccc(OCC)cc2)C(=O)N1 (stereo not drawn)	0.21% (inactive)
O=C(NNC(=O)c1ccccc1O)c1ccccc1O	3.19% (inactive)
Cc1nc2ccc(S(=O)(=O)N(C)CC(=O)NC(C)c3ccccc3)cc2s1 (stereo not drawn)	1.36% (inactive)
O=C(COC(=O)c1ccc(O)cc1O)NC(=O)c1ccccc1	1.38% (inactive)
C[C@H](CO)N1C[C@H](C)[C@@H](CN(C)C(=O)NC2CCCCC2)Oc2ccc(NC(=O)c3ccncc3)cc2C1=O	-0.14% (inactive)
CC(=O)Nc1ccc(NS(=O)(=O)c2cc(C)sc2C)cc1	2.41% (inactive)
CSC1=N/C(=C\C=C\c2cccs2)C(=O)S1	6.62% (inactive)
COCCCNC(=O)[C@H]1N2C(=O)c3ccccc3C2SC1(C)C (stereo partly drawn)	-1.33% (inactive)
O=C(NCc1ccc2c(c1)OCO2)C(=O)NCC1OCCN1S(=O)(=O)c1ccc(F)cc1 (stereo not drawn)	1.47% (inactive)
Cc1ccc(-c2nn(C(C)(C)C)c3ncnc(N)c23)cc1	-2.33% (inactive)
Cc1ccc(/C=N/NC(=O)C(NC(=O)c2ccccc2)c2n[nH]c(=O)c3ccccc23)cc1 (stereo not drawn)	34.8% (active)
COc1ccc(S(=O)(=O)/N=C2\C=C(NS(=O)(=O)c3ccccc3)C(=O)c3ccccc32)cc1	19.7% (inactive)
O=C(O)c1ccc(/C=N/NC(=S)NCc2ccccc2)cc1	3.11% (inactive)
CCOc1ncccc1C(=O)NNC(=O)c1cccc(S(=O)(=O)Nc2ccccc2OC)c1	1.16% (inactive)

Compound	inhibition
C=CCn1nc(-c2ccccc2)c2c(C)onc2c1=O	-0.48% (inactive)
COc1ccccc1C1CCN(C(=S)Nc2ccc(Br)cc2)CC1	23.2% (inactive)
CCOCCCNC(=O)c1cc2c(=O)n3ccccc3nc2s1	1.17% (inactive)
O=C(N[C@@H]1C/C=C\C[C@@H](CC(=O)N(CCO)Cc2ccccc2)C(=O)N[C@H](Cc2ccccc2)COC1=O)OCC1c2ccccc2-c2ccccc21	-1.54% (inactive)
COc1ccc(Br)cc1/C=N/Nc1ccc(S(=O)(=O)Nc2ccccc2C(=O)O)cc1[N+](=O)[O-]	35.8% (active)
COc1ccc(C(=O)NCc2ccc(C)cc2)cc1S(=O)(=O)N1CCCC1	-0.31% (inactive)
CCc1cccc(C)c1NS(=O)(=O)c1c(C)nc2sccn2c1=O	-0.01% (inactive)
CCOC(=O)C1CCN(C(=O)C2(NC(=O)Nc3cccc(F)c3)CCCCC2)CC1	1.05% (inactive)
O=C(NCCCN1CCOCC1)c1cnn2c(-c3ccccc3)cc(-c3ccccc3)nc12	1.48% (inactive)
Cc1ccc(-c2cc(C(F)(F)F)n3ncc(C(=O)N4CCCCC4c4cccnc4)c3n2)cc1 (stereo not drawn)	0.87% (inactive)
O=C(CCNC(=O)c1ccc([N+](=O)[O-])cc1)NC1CCCCC1	0.66% (inactive)
O=C(/C=C/c1ccc(Cl)cc1)NCCCn1ccnc1	-2.05% (inactive)
Cc1ccccc1C(=O)N1CCC(C(=O)Oc2ccc(C#N)cc2)CC1	-0.99% (inactive)
O=C(CCCN=C1NS(=O)(=O)c2ccccc21)OCC(=O)c1ccc(F)c(F)c1	1.93% (inactive)
CC(=O)Nc1ccc(C(=O)Nc2cccc(S(=O)(=O)NC3=NCCC3)c2)cc1	-2.22% (inactive)
CC(C)c1ccc2c(c1)c(SC(C)(C)C)c(CC(C)(C)C(=O)O)n2Cc1ccc(Cl)cc1	1.23% (inactive)
O=C(c1ccc(=O)[nH]c1)N(Cc1ccco1)C1(C(=O)NC2CCCCC2)CCCCC1	-1.49% (inactive)
COc1ccc(S(=O)(=O)Nc2ccc3cn[nH]c3c2)cc1[N+](=O)[O-]	-1.73% (inactive)
Cc1ccccc1OCCC(=O)Nc1c(C)n(C)n(-c2ccccc2)c1=O	-2.86% (inactive)
COc1ccc(OC)c(NC(=O)CN(C)CCOc2ccc(Br)cc2)c1	-4.02% (inactive)
O=C(Nc1c2c(nn1-c1cccc(Cl)c1)CS(=O)(=O)C2)c1cccs1	-3.19% (inactive)
O=S1(=O)CCO[C@H]2Cc3ccccc3[C@H]2N1Cc1ccccc1	-1.47% (inactive)

Compound	inhibition
CC(=O)Nc1ccc(/C(C)=N/NC(=O)CN(c2ccccc2Br)S(C)(=O)=O)cc1	1.17% (inactive)
COCCNC(=O)CCCN1C(=O)c2ccccc2Sc2ncccc21	0.34% (inactive)
COCc1ccc(C(=O)N2CCc3c([nH]c4ccccc34)C2c2ccccn2)s1 (stereo not drawn)	2.71% (inactive)
COCCCN1C(=O)C(CC(=O)NCc2cccs2)CC(C(=O)N2CCOCC2)=C1C (stereo not drawn)	-1.14% (inactive)
Nc1ccccc1-c1nc2ccncc2[nH]1	0.67% (inactive)
Cc1oc2cc(Br)c(O)c(Br)c2c1C(=O)c1ccccc1	-1.78% (inactive)
COc1ccc(N(CC(=O)N2CCOCC2)S(=O)(=O)c2ccccc2)cc1Cl	-0.45% (inactive)
O=C(NC1CCCC1)C1CC(=O)N(c2ccc(F)cc2)C1 (stereo not drawn)	2.14% (inactive)
Cc1ccnc(NC(=O)CCC(=O)N(CC(=O)NCCc2ccccc2)Cc2cccs2)c1	-0.29% (inactive)
CCOCCn1[nH]c2ccccc2c1=O	-1.38% (inactive)
CCCC(O)(c1ccccc1)C(c1ccccc1)c1ccccn1 (stereo not drawn)	-1.16% (inactive)
CC(=O)N1CCc2ccc(N)cc21	-0.55% (inactive)
Cc1oc2cc3oc(=O)ccc3cc2c1C	-1.48% (inactive)
Cn1c(-c2ccc(C(=O)c3ccccc3)s2)nc2ccccc21	-0.73% (inactive)
CCC(Oc1ccccc1C)C(=O)Nc1ccc(S(=O)(=O)Nc2cc(C)on2)cc1 (stereo not drawn)	2.56% (inactive)
O=C(Oc1cccc(N2C(=O)C3C4c5ccccc5C(c5ccccc54)C3C2=O)c1)c1ccco1 (stereo not drawn)	34.9% (active)
COC(=O)c1cc(N2CCNCC2)nc2ccccc12	1.6% (inactive)
Nc1ccc(Cl)c(S(=O)(=O)Nc2ccccc2Cl)c1	2.95% (inactive)
CN(C)c1ccc(NC(=O)CN2C3CCCC2CC(NC(=O)c2ccccc2)C3)cc1 (stereo not drawn)	0.94% (inactive)
O=C1Cc2cc(S(=O)(=O)Nc3cccc(F)c3)ccc2N1	0.82% (inactive)
CCOC(=O)c1cnc2ccc(F)cc2c1Nc1ccc2c(c1)OCCO2	-13.6% (inactive)
Cc1ccc(N2CC(C(=O)N3CCC4(CC3)CC(=O)c3ccccc3O4)CC2=O)cc1C (stereo not drawn)	-0.05% (inactive)
